The structures appear in SMILES notation. Hit rate of the full screen: of about 3,200 compounds, about 110 (3.4%) showed an effect of 50% or more. The entries come from a sample that favours strong results as a whole.

The subject of this experiment is T1, V. cholerae SAD30.
T1 construct: SAD30
The arrangement: species or system S. aureus MSSA476 (TSB) or V. cholerae SAD30 (LB); 384-well bacterial growth screen at 25 uM, OD600 relative to DMSO control. The conditions noted are these: relative growth, OD600, LB; 25 µM; inhibitor.
Turning to `CC(Cl)C(=O)Nc1cc([N+](=O)[O-])ccc1Cl` (stereo not drawn) [6-I14, 2-chloro-N-(2-chloro-5-nitrophenyl)propanamide], the “% of control remaining” value is on record as 87.6671%. Turning to `Cc1n[nH]c(C)c1C=C(C#N)C(=O)Nc1cc(Cl)cc(Cl)c1` [8-M08, 2-cyano-N-(3,5-dichlorophenyl)-3-(3,5-dimethyl-1H-pyrazol-4-yl)prop-2-enamide], the “% of control remaining” value is on record as 68.3209%. As for `CC(C)NC(=O)C(C#N)=Cc1ccc(C(F)(F)F)cc1` [8-L13, 2-cyano-N-(propan-2-yl)-3-[4-(trifluoromethyl)phenyl]prop-2-enamide], the “% of control remaining” value came to 68.3209%. In the case of `Cc1ccccc1NC(=O)C(C#N)=Cc1cc2c(cc1[N+](=O)[O-])OCO2` [9-P11, 2-cyano-N-(2-methylphenyl)-3-(6-nitro-1,3-dioxaindan-5-yl)prop-2-enamide], the “% of control remaining” value amounted to 84.5003%. As to `C=CC(=O)NCc1c(Cl)c(C(F)(F)F)nn1C` [2-J07, N-{[4-chloro-1-methyl-3-(trifluoromethyl)-1H-pyrazol-5-yl]methyl}prop-2-enamide], the “% of control remaining” value turned out to be 87.88%. Take `C=CC(=O)NCc1cnc(-c2ccc(C(F)(F)F)cc2)s1` [1-C13, N-({2-[4-(trifluoromethyl)phenyl]-1,3-thiazol-5-yl}methyl)prop-2-enamide]: the “% of control remaining” value is on record as 68.9088%. Regarding `Cc1nc(C#N)c(N2CCN(C(=O)CCl)CC2)o1` [5-L18, 5-[4-(2-chloroacetyl)piperazin-1-yl]-2-methyl-1,3-oxazole-4-carbonitrile], the “% of control remaining” value came out at 96.3329%. Next, `CC(Cl)C(=O)N(CCc1ccc(F)cc1F)C(C)C` (stereo not drawn) [6-D18, 2-chloro-N-[2-(2,4-difluorophenyl)ethyl]-N-(propan-2-yl)propanamide]: 71.5897%; `CC(NC(=O)CCl)c1ccc2c(c1)CCCC2` (stereo not drawn) [4-B03, 2-chloro-N-[1-(5,6,7,8-tetrahydronaphthalen-2-yl)ethyl]acetamide]: 113.867%. For `COc1ccc(Cl)cc1NC(=O)C(C)Cl` (stereo not drawn) [6-G16, 2-chloro-N-(5-chloro-2-methoxyphenyl)propanamide], the “% of control remaining” value is recorded as 89.3355%. As for `Cc1cc(C(=O)O)ccc1N1C(=O)C=CC1=O` [10-G22, 4-(2,5-dioxo-2,5-dihydro-1H-pyrrol-1-yl)-3-methylbenzoic acid], the figure is 102.864%; as for `CC(Cl)C(=O)NCc1cc(-c2ccccc2)on1` (stereo not drawn) [7-A13, 2-chloro-N-[(5-phenyl-1,2-oxazol-3-yl)methyl]propanamide], 82.868%.

As to `Cc1nc2n(n1)CCN(C(=O)C(C)Cl)C2` (stereo not drawn) [5-A04, 2-chloro-1-{2-methyl-5H,6H,7H,8H-[1,2,4]triazolo[1,5-a]pyrazin-7-yl}propan-1-one], the “% of control remaining” value came to 108.438%. As for `COc1ccc(OC)c(N2C(=O)C=CC2=O)c1` [10-N15, 1-(2,5-dimethoxyphenyl)-2,5-dihydro-1H-pyrrole-2,5-dione], the figure is 24.7808%. As for `Cc1ccc(-n2c(C)cc(C(=O)CCl)c2C)cc1C` [10-B14, 2-chloro-1-[1-(3,4-dimethylphenyl)-2,5-dimethyl-1H-pyrrol-3-yl]ethan-1-one], the “% of control remaining” value stood at 97.5648%. As for `C[C@H]1CN(C(=O)CCl)CCN1C(=O)c1cscn1` [5-L05, 2-chloro-1-[(3S)-3-methyl-4-(1,3-thiazole-4-carbonyl)piperazin-1-yl]ethan-1-one], the figure is 86.0775%; as for `CN(c1ccc(C(=O)CCl)cc1)S(C)(=O)=O` [10-F19, N-[4-(2-chloroacetyl)phenyl]-N-methylmethanesulfonamide], 14.0269%.

As for `COc1cc(C=C(C#N)C(=O)Nc2cccc(C)c2)c2c(c1)CC(C)O2` (stereo not drawn) [8-N22, 2-cyano-3-(5-methoxy-2-methyl-2,3-dihydro-1-benzofuran-7-yl)-N-(3-methylphenyl)prop-2-enamide], the “% of control remaining” value is 77.7022%. Regarding `Cc1cc(=O)[nH]c(-c2cccc(NC(=O)C(C#N)=Cc3ccco3)c2)n1` [8-B10, 2-cyano-3-(furan-2-yl)-N-[3-(4-methyl-6-oxo-1,6-dihydropyrimidin-2-yl)phenyl]prop-2-enamide], the “% of control remaining” value amounted to 79.4697%. As for `CC(Cl)C(=O)N1CCc2ncccc2C1` (stereo not drawn) [7-I19, 2-chloro-1-(5,6,7,8-tetrahydro-1,6-naphthyridin-6-yl)propan-1-one], the figure is 77.5814%; as for `CC(Cl)C(=O)Nc1nc(-c2ccccc2)cs1` (stereo not drawn) [6-L10, 2-chloro-N-(4-phenyl-1,3-thiazol-2-yl)propanamide], 85.6953%; as for `N#CC(=Cc1ccccc1Cl)C(=O)Nc1ccc2c(c1)OCCO2` [8-F03, 3-(2-chlorophenyl)-2-cyano-N-(2,3-dihydro-1,4-benzodioxin-6-yl)prop-2-enamide], 94.4256%. Next, `COCCn1c(C)cc(C(=O)CCl)c1C` [10-D13, 2-chloro-1-[1-(2-methoxyethyl)-2,5-dimethyl-1H-pyrrol-3-yl]ethan-1-one]: 99.9026%; `O=C1C=CC(=O)N1c1ccc(F)cc1` [10-M10, 1-(4-fluorophenyl)-2,5-dihydro-1H-pyrrole-2,5-dione]: 16.8323%.

For `Cc1noc(C)c1COC1CCN(C(=O)C(C)Cl)C1` (stereo not drawn) [7-O14, 2-chloro-1-{3-[(3,5-dimethyl-1,2-oxazol-4-yl)methoxy]pyrrolidin-1-yl}propan-1-one], the “% of control remaining” value is reported as 78.3744%. As to `CC(Cl)C(=O)Nc1ccc(F)c(F)c1F` (stereo not drawn) [4-O08, 2-chloro-N-(2,3,4-trifluorophenyl)propanamide], the “% of control remaining” value came to 95.579%.

`CS(=O)(=O)Nc1ccc(C(=O)CCl)cc1` [10-D19, N-[4-(2-chloroacetyl)phenyl]methanesulfonamide]: the “% of control remaining” value was determined as 31.3267%. Next, `C=CC(=O)Nc1cc(NC(=O)c2ccc([N+](=O)[O-])o2)ccc1F` [3-J04, N-[4-fluoro-3-(prop-2-enamido)phenyl]-5-nitrofuran-2-carboxamide]: -0.1875%. Next, `CCn1ncc(C(=O)CCl)n1` [10-E13, 2-chloro-1-(2-ethyl-2H-1,2,3-triazol-4-yl)ethan-1-one]: 0%; `Cc1cccc(CC(=O)CCl)c1` [10-I19, 1-chloro-3-(3-methylphenyl)propan-2-one]: 92.7333%; `Cc1cc(-n2c(C)cc(C(=O)CCl)c2C)no1` [10-C18, 2-chloro-1-[2,5-dimethyl-1-(5-methyl-1,2-oxazol-3-yl)-1H-pyrrol-3-yl]ethan-1-one]: 106.137%. In the case of `C=CC(=O)NC1CC(C)Cc2cc(OC)ccc21` (stereo not drawn) [3-L17, N-(6-methoxy-3-methyl-1,2,3,4-tetrahydronaphthalen-1-yl)prop-2-enamide], the “% of control remaining” value was found to be 87.3259%. Take `C#CCN1C(=O)C=CC1=O` [10-F09, 1-(prop-2-yn-1-yl)-2,5-dihydro-1H-pyrrole-2,5-dione]: the “% of control remaining” value came to 15.1179%.

Consider `O=C(CCl)c1ccc(NC(=O)c2ccccc2)cc1` [10-B06, N-[4-(2-chloroacetyl)phenyl]benzamide], for which the “% of control remaining” value amounted to 21.5079%.

In the case of `CN(C)CCN1C(=O)C=CC1=O` [10-G11, 1-[2-(dimethylamino)ethyl]-2,5-dihydro-1H-pyrrole-2,5-dione], the “% of control remaining” value turned out to be 99.9026%. As for `O=C(CCl)Cc1ccc(F)c(F)c1` [10-O17, 1-chloro-3-(3,4-difluorophenyl)propan-2-one], the figure is 19.3259%; as for `C[C@@H](NC(=O)CCl)c1ccccc1` [6-O20, 2-chloro-N-[(1R)-1-phenylethyl]acetamide], 94.0373%; as for `Cc1cc(C(=O)CCl)c(C)n1-c1ccc(OC(F)(F)F)cc1` [10-G04, 2-chloro-1-{2,5-dimethyl-1-[4-(trifluoromethoxy)phenyl]-1H-pyrrol-3-yl}ethan-1-one], 98.344%. For `C=CC(=O)NCc1ccc2oc(=O)n(C)c2c1` [2-L15, N-[(3-methyl-2-oxo-2,3-dihydro-1,3-benzoxazol-5-yl)methyl]prop-2-enamide], the “% of control remaining” value is 88.6519%.

The record behind these values is paper PMC11995724, “Antibiotic target discovery by integrated phenotypic and activity-based profiling of electrophilic fragments” (Cell chemical biology, 2025).
